# Assay outcomes from PubChem BioAssay.
# TDP43 rescue = qHTS of TDP-43 Inhibitors; TDP-43 expressing yeast growth rescue, BacTiter-Glo, 24 h; Potency, µM (top dose mostly 46.1 µM), for inactives: at the top dose growth rescue (activation), hits mostly activators; actives 1.8% (n = 410,000); AID 652104, 2013; further: % of control where 0% means no effect; nearly all actives have a fitted effect of over 50% in size
#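 Cell-based yeast growth screen: TDP-43 expression induced in galactose, inoculum OD600=0.02 after raffinose pregrowth to mid-log. Read-out BacTiter-Glo luminescence at 24 hr, 30 deg C; inhibition of toxicity seen as signal increase.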
# aSyn yeast inh = qHTS of alpha-syn Inhibitors; Potency, µM (top dose mostly 46.1 µM), inactives show at the highest dose growth rescue (activation), actives largely listed as activators; Yeast expressing alpha-synuclein, growth rescue, BacTiter-Glo, 24 h; actives 0.14% (n = 370,000); further: % of control where 0% means no effect; nearly all actives have a fitted effect of over 65% in size
#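 Screening used galactose-induced yeast with toxic alpha-synuclein levels, exposed to compound for 24 hr at 30 deg C. Cell growth, read with BacTiter-Glo luminescence, gave the measured signal.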
# FUS suppressor = qHTS for Suppressors of FUS Proteinopathy: Primary screen using FUS-linked yeast assay. AID 1347120, 2019. S. cerevisiae FUS-expressing, growth rescue, OD600, 24 h. Potency, µM (doses to about 76.6 µM), usual class: activators. actives 0.24% (n = 390,000);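 further: plate controls were DMSO vehicle for no effect and reference control for full effect; nearly all actives have a fitted effect of over 55% in size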
#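 Steps: raffinose overnight preculture; dilution to OD 0.005 in 2% galactose minimal medium; compound addition (concentration series); 24hr at 30C, 99% humidity; absorbance read at 600 nm.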
# Mito fusion act = qHTS Assay for Small Molecule Inhibitors of Mitochondrial Division or Activators of Mitochondrial Fusion | S. cerevisiae fusion-defective mutant growth rescue, CellTiterGlo 48 h | Potency, µM (titrated, usually from 46.1 µM), for the others: at the top dose growth rescue (activation), most hits filed as activators | actives 0.23% (n = 320,000) | AID 485298, 2010; further: % of control where 0% means no effect; nearly all actives have a fitted effect of over 45% in size
#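 Growth-rescue viability read-out: after 48 h at the non-permissive 37C in glycerol/ethanol YPEG, yeast mitochondrial fusion mutants are measured by CellTiterGlo luminescence; compounds (23 nl pinned per well) restoring growth score as division inhibitors or fusion activators.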
# Abeta yeast res = qHTS for compounds that reverse cellular toxicity of Amyloid beta (A-beta) peptide in yeast: Primary Screen | yeast expressing A-beta42, growth rescue, OD600, 48 h; response scale: 0% DMSO, 100% iron-clioquinol control | AID 1347071, 2019 | Potency, µM (series often up to 46.1 µM), most hits filed as activators | actives 0.063% (n = 410,000); further: nearly all actives have a fitted effect of over 55% in size
#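 Growth rescue measured by 600 nm absorbance after 48 h yeast culture at 30 C with compound. Values normalized between DMSO and an equimolar ferric chloride plus clioquinol control.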
# An asterisk follows results filed as active; i = inactive; ? = inconclusive; . = not tested or not shown; [ ] = dose if it differs, or a comment. Most compounds without a hit are left out; they make up all but 2.2% or so of the library. The call rests on the fitted dose curve; in most records, active means well fitted curve in the direction sought with a large enough effect; inconclusive means small, poorly fitted or top-dose-only effect, or another doubt; inactive means no such curve, though single readings can be large; an effect the other way counts as inactive or inconclusive. Potency means the concentration at half of the fitted maximal effect.
SMILES,TDP43 rescue,aSyn yeast inh,FUS suppressor,Mito fusion act,Abeta yeast res
Cc1cccc(NNC(=S)Nc2ccccc2)c1,26.3%,12.6%,i,.,i
COc1ccc(-c2oc3cc(OC)c(O)c(OC)c3c(=O)c2OC)cc1O,22.4µM*,-0.6%,i,-0.5%,i
CC(C)(C)c1ccc(OCCC(=O)OCC(=O)NC2CC2)cc1,12.6µM*,?,i,0.5%,i
CC(C)N(C(=O)c1ccccc1-c1ccccc1)C(C)C,-3.3%,20µM*,i,3.4%,i
Cn1cc(C(=O)CCl)c2ccccc21,15.8µM*,-22.5%,i,-12.6%,i
CC1CCN(S(=O)(=O)c2ccc(C(=O)OC(C)C(=O)N(C)C3CCCCC3)cc2)CC1 (stereo not drawn),-19.2%,-6.2%,i,5.2%,i
CC(C)(C)c1ccc(OCCC(=O)Nc2ccc(N3CCOCC3)cc2N2CCOCC2)cc1,7.6%,2.1%,39.8µM*,17.7%,i
CCOC(=O)CNC(=S)N(Cc1ccccc1F)C1CCCCC1,?,-0.8%,i,-5.0%,7.08µM*
Cc1c(C(=O)NCCc2ccc(Cl)cc2)sc2nc3n(c(=O)c12)CCC3,?,7.6%,i,14.2%,i
O=C(COc1ccc(Cl)cc1)NCCSCc1ccccc1Cl,25.1µM*,2.4%,i,?,i
Nc1nc2ccccc2cc1C(=O)NCCCCc1ccccc1,28.2µM*,-40.2%,i,.,?
COc1cc(N(C)C)c(OC)cc1C=C1C=CC=C1,.,3.5%,.,.,.
COC(=O)c1ccccc1NC(=O)c1ccc2c(c1)CC(C)O2 (stereo not drawn),12.6µM*,5.2%,i,7.6%,i
COc1ccc(NC(=O)c2cc(-c3cc(F)ccc3OC(C)C)n[nH]2)c(OC)c1,20µM*,1.4%,i,.,i
CCC(CC)C(=O)Nc1ccc2nc(SCC(=O)N3CCCC3)sc2c1,-8.1%,.,i,.,i
O=C(NCC(c1cccnc1)N1CCOCC1)C(=O)Nc1cccc(Cl)c1 (stereo not drawn),15.8%,.,i,.,i
CSc1nc(N2CCOCC2)c2c3c(sc2n1)CCCC3,15.8µM*,9.4%,?,2.8%,i
COc1ccc(-c2noc(-c3cc(C(C)C)[nH]n3)n2)cc1,20µM*,.,i,.,?
Clc1nc(NCc2cccs2)c2[nH]cnc2n1,.,-16.4%,.,.,.
O=C(Nc1ccc(N2CCOCC2)cc1)c1cc2c(s1)CCCCC2,-14.4%[0.397 µM],-2.8%,i,-0.6%,i
CCOc1cccc(CC(=O)N2CCc3c([nH]c4ccccc34)C2c2ccc(Cl)cc2)c1OCC (stereo not drawn),16.4%,.,i,.,i
N#Cc1ccc(NC(=S)NC(=O)C2CC2)cc1,12.6µM*,?,i,.,i
COc1cccc(C2CC(c3cccc(Br)c3)n3ncnc3N2)c1 (stereo not drawn),20µM*,9.4%,i,6.0%,i
Cc1[nH]n(-c2ccccc2)c(=O)c1C1(C(F)(F)F)C(=O)N(c2ccccc2)C2=C1C(=O)CC(C)(C)C2 (stereo not drawn),-2.9%,5.9%,31.6µM*,-0.8%,i
Cc1ccc(N2C(=O)C(c3c(C)[nH]n(-c4ccccc4)c3=O)(C(F)(F)F)C3=C2CC(C)(C)CC3=O)cc1 (stereo not drawn),20.7%,-11.2%,i,-2.1%,i
SMILES,TDP43 rescue,aSyn yeast inh,FUS suppressor,Mito fusion act,Abeta yeast res
COc1ccc2oc(=O)c(-c3csc(/C(C#N)=C/c4ccc(F)cc4)n3)cc2c1,6.0%,.,i,.,i
O=C(Nc1nc(-c2ccc(Cl)cc2)cs1)C1=COCCO1,?,-9.0%,i,13.9%,i
COC(=O)c1nnn(-c2cccc(C)c2)c1C(=O)OC,-3.7%,.,i,.,i
COc1ccc(/C=N/NC(=O)c2ccn[nH]2)cc1COc1ccc(F)cc1,?,11.5%,i,1.3%,i
COc1ccc(Cl)cc1C(=O)NCc1nc(-c2cccc(C)c2)no1,11.8%,.,i,.,i
O=C(NCc1ccccn1)c1cc(-c2ccccc2Cl)nc2ccccc12,20µM*,5.3%,.,12.2%,i
Cc1nn(Cc2ccc(F)cc2)c2sc(C(=O)Nc3ccc(N4CCOCC4)cc3N3CCOCC3)cc12,14.1µM*,10.0%,.,-2.9%,i
